Shown are actives, neighbours in structure and some others; about 0.9% of the full set was active somewhere.
ugtP null kill = growth inhibition of ugtP-null S. aureus, primary screen, RN4220 ugtP deletion, OD600; 16 h; growth inhibition, % (test concentration not listed); 0.54% of 330,000 active; in the data active = growth inhibition above about 68%;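 also: plate controls were untreated wells for no effect and antibiotic for full effect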
Mtb BioA inh = M. tuberculosis BioA enzyme inhibitors, primary screen, biochemical, plate reader, single point, HTS. 7,8-diaminopelargonic acid synthase BioA (Mycobacterium tuberculosis). AID 602481, 2012. inhibition, % at 9.99 µM. 0.096% of 360,000 active. purified M. tuberculosis BioA enzyme; in the data active = inhibition above about 40%; inconclusive = no clear call, values can overlap the other calls
PfHsp40 yeast = rescue of yeast from PfHsp40 toxicity, primary screen, S. cerevisiae, ATP luminescence | S. cerevisiae expressing PfHsp40, growth rescue | growth rescue, % at 12.5 µM | 0.68% of 340,000 active | AID 504582, 2011; in the data active = growth rescue above about 28%, passing the limit was not always enough; inconclusive = no clear call, values can overlap the other calls;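 also: yeast W303a lacking pdr1 and pdr3 grown in galactose medium; growth measured after three days at 30 °C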
Mtb bLac sens = beta-lactam sensitization of Mtb H37Rv, H37Rv | M. tuberculosis H37Rv growth with meropenem, percent inhibition | inhibition, % at 25 µM | 0.27% of 330,000 active | AID 434955, 2010; call rule not given here;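 also: growth measured after seven days incubation then overnight dye step; 0% = bacteria only wells and 100% = bacteria with antibiotic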
Sa RN4220 lethal = growth inhibition of S. aureus RN4220, primary screen, OD600 | 16 h | inhibition, % (no concentration beside the values) | 0.33% of 330,000 active | AID 1259311, 2017; in the data active = inhibition above about 85%;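 also: plate controls were untreated cells for no effect and reference antibiotic for full effect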
* hit, by the source's call; ? = inconclusive; nt = no result given.

SMILES	ugtP null kill	Mtb BioA inh	PfHsp40 yeast	Mtb bLac sens	Sa RN4220 lethal
CCCCCn1c(=O)c(C(=O)Nc2ccccc2Cl)c(O)c2ccccc21	23	0	0	-4	5
O=C(c1cccs1)N(Cc1ccco1)c1nc(-c2ccc(F)cc2)cs1	92*	3	0	6	-16
COc1ccccc1N1C(=O)CC(N2CCc3ccccc32)C1=O (stereo not given)	0	-2	-2	2	2
O=C(Nc1ncccc1O)c1cccc(S(=O)(=O)N2CCCc3ccccc32)c1	1	nt	62*	3	13
CCn1c(=O)c(C(=O)NNC(=O)Cc2ccccc2)c(O)c2ccccc21	-4	0	-1	-3	15
COc1ccc(N/N=C(\C#N)C(N)=O)cc1	nt	nt	47*	-3	nt
C[n+]1cn(CC(O)COCc2ccccc2)c2ccccc21 (stereo not given)	-2	1	0	2	4
COc1ccc(-c2nnc(SCc3cc(C)cc(C)c3)o2)cc1	94*	-1	1	15	11
COc1ccc(Br)c(C(=O)OCC(=O)N2CCC(Cc3ccccc3)CC2)c1	0	-1	27*	nt	-1
CCOC(=O)CSc1nc(C(C)C)nc2sc(C)c(C)c12	89*	nt	1	60	10
NC(N)=NN=Cc1ccc(OCc2ccccc2)c(OCc2ccccc2)c1	101*	nt	nt	nt	101*
Cc1cc(NCCCn2ccnc2)n2nc(-c3ccc(Cl)cc3)cc2n1	-7	nt	-1	55	2
O=C(Nc1cccc(-c2csc(Nc3ccc(Cl)cc3)n2)c1)c1cccc(C(F)(F)F)c1	76	-2	?	66	89*
COc1ccc(C(NC(=O)CC(C)C)c2c(O)ccc3ccccc23)cc1 (stereo not given)	11	0	33*	0	0
O=C(O)c1ccccc1NS(=O)(=O)c1ccc(NN=Cc2ccccc2F)c([N+](=O)[O-])c1	92*	4	1	-3	5
FC(F)(F)c1ccc(Cl)c(NC(=S)N/N=C/c2ccccc2C(F)(F)F)c1	nt	nt	0	4	nt
Cc1nc(C)c(C(=O)Nc2cccc(F)c2)s1	13	47*	-1	7	1
Cc1c(C(=O)NC(=S)Nc2ccccc2N2CCCC2)cccc1[N+](=O)[O-]	96*	nt	3	nt	9
CN(C)c1nc(NN=Cc2ccccc2O)nc(Nc2ccc(F)cc2)n1	100*	nt	nt	nt	100*
COC(=O)C1=C(c2ccccc2OCc2ccccc2)CC2CCC1N2C(=O)NCc1ccc(C(C)(C)C)cc1 (stereo not given)	8	nt	nt	nt	-11
COc1cc(/C=C/c2nc(-c3ccccc3O)n[nH]2)cc(OC)c1OC	-11	nt	42*	5	1
COc1cc(-c2ccc3c(=O)c4ccccc4sc3c2)cc(OC)c1OC	-12	-2	0	-1	12
Fc1ccc(C=NNC(=S)Nc2ccc(Cl)cc2Cl)cc1	2	nt	nt	nt	-5
O=S(=O)(NCC1CCCO1)c1ccc(Br)cc1 (stereo not given)	5	0	35*	2	6
Cc1cccc(-c2ccc3c(c2)C2CC3CCN2C)c1 (stereo not given)	nt	3	-2	nt	nt
SMILES	ugtP null kill	Mtb BioA inh	PfHsp40 yeast	Mtb bLac sens	Sa RN4220 lethal
COc1cccc(-c2sc3ccc(OC)cc3c2-c2ccc(OCCN3CCCC3)cc2)c1	90*	-2	40*	nt	95*
O=C(C1=CC(c2ccccc2)CC(OCc2ccc(CO)cc2)O1)N1CCN(Cc2ccccc2)CC1 (stereo not given)	-20	nt	nt	nt	7
N#Cc1nc(COc2ccc(Cl)cc2)oc1NCc1ccc2c(c1)OCO2	-7	-4	3	21	-1
N#Cc1c(=O)c2nc(NCCCO)ncc2n2c(=O)c3ccccc3[nH]c12	0	nt	83*	1	-1
COCCCn1[nH]c2c3c(ccc2c1=O)C(=O)c1ccccc1C3=O	84*	2	0	74	86*
CCN(CC)c1ccc(/C=N/Nc2nc3ccccc3[nH]2)c(O)c1	nt	-2	158*	8	nt
CCn1c2c(c(=N)c3c1CCC3)CCCC2	9	1	nt	-5	3
CCc1ccccc1NC(=O)NC(C(=O)O)C(C)C (stereo not given)	7	nt	nt	nt	5
O=C(COC(=O)c1ccc2c(c1Cl)C(=O)c1ccccc1C2=O)NC1CCCCC1	-4	nt	2	6	4
CC1CCC(C(C)C)C(OC(=O)CSc2nccc(=O)[nH]2)C1 (stereo not given)	-13	-1	1	9	12
O=c1nc(N/N=C/c2ccccn2)cn[nH]1	nt	nt	617*	-4	nt
CN(C)c1nc(NCc2ccccc2)nc(NN=Cc2ccc(Cl)cc2Cl)n1	-9	nt	nt	nt	-5
CNC(=S)N1CCN(c2c(F)cc3c(=O)c(C(=O)O)cn(C4CC4)c3c2OC)CC1C (stereo not given)	100*	3	6	100	100*
O=[N+]([O-])c1cc(C(F)(F)F)ccc1NCCc1c[nH]c2ccccc12	21	nt	3	98	8
CC1CN(C(C)CO)C(=O)c2cc(NS(=O)(=O)c3cccs3)ccc2OC1CN(C)Cc1ccc(C(F)(F)F)cc1 (stereo not given)	-15	nt	nt	nt	1
CSc1ccc(C=NNc2ccc(S(=O)(=O)Nc3ccccc3C(=O)O)cc2[N+](=O)[O-])cc1	40	1	0	45	2
CC(=O)c1c(O)n(-c2cccc(Cl)c2)c(=O)[nH]c1=O (tested in a mixture with another compound)	-1	nt	0	-9	1
N=c1c2c(-c3ccccc3)c(-c3ccccc3)n(Cc3ccco3)c2ncn1CCCn1ccnc1	8	14	235*	93	-5
CCOC(=O)c1cccc(-n2cccc2C=C2NC(=O)N(CC(=O)O)C2=O)c1	5	nt	nt	nt	3
CNC(=O)NC(=O)CSc1ccc(S(=O)(=O)N2CCOCC2)cn1	8	-2	33*	-6	8
CC(C)Cn1c(=O)n(C)c(=O)c2[nH]cnc21	1	-1	37*	0	4
O=C(NCc1ccccc1)C1=CC(c2ccc3c(c2)OCO3)CC(OCCCCO)O1 (stereo not given)	5	nt	nt	nt	5
CCC(=O)c1cn(C(CCC(OC)OC)CC(=O)OC(C)(C)C)cc1CC (stereo not given)	-2	nt	nt	nt	-1
C=CC1=C(C(=O)O)N2C(=O)C(NC(=O)C(=NOCC(=O)O)c3csc(N)n3)C2SC1 (stereo not given)	99*	nt	nt	nt	93*
CCN1C(=O)C2C(c3ccc(Cl)cc3)N3C(=O)CN(CC4CC4)C(=O)[C@@]3(Cc3ccccc3)C2C1=O (stereo not given in full)	4	nt	nt	nt	7
COc1cccc(OCCn2cccc2/C=C2/C(=N)N3OC(C)=CC3=NC2=O)c1	-9	-2	0	-4	-3
C#CCOCCOCCOCCNc1nc(N2CCN(C(=O)Cn3cc(CCCCN)nn3)CC2)nc(N2CCN(C(=O)C(C)n3cc(CCC(=O)O)nn3)CC2)n1 (stereo not given)	-4	nt	nt	nt	8

Compound activity from PubChem.
